This passage reports binding signal results from paper PMC5700166.

Common to all, as to test: protein-binding microarray (PBM); PBM: ~300 nM protein, 6 mM HEPES pH 7.8, 80 mM KCl, 0.5 mM EDTA, 0.5 mM EGTA, 6% glycerol, 35 ng/ul poly-dIdC, 1% milk, 1 h, room temperature; Ap Aiptasia and Nv Nematostella (sea anemones) / Co Capsaspora / Aq Amphimedon (sponge) / Dm Drosophila / Hu human; RHD is the Rel homology domain; high values mean tight binding
Conditions in all cases: dsDNA, one strand shown

The target of one assay is T1, GST-Ap-NF-kB RHD (Exaiptasia pallida (Aiptasia), UniProt A0A913YAJ5 2-422).
T1 sequence: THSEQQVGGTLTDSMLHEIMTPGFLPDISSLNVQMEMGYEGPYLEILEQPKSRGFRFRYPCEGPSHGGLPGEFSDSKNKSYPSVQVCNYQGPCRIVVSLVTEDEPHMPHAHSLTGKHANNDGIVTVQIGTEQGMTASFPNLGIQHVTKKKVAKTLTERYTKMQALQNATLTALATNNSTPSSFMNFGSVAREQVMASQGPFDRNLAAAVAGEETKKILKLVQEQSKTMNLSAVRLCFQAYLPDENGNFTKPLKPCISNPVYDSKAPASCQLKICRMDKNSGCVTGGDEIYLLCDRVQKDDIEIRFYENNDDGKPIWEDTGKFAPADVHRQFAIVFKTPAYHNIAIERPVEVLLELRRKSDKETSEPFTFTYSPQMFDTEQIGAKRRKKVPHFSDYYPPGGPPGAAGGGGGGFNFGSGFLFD

In assay [1] the target is T2, GST-Nv-NF-kB (Cys allele) (Nematostella vectensis, UniProt E5G601 2-411).
T2 sequence: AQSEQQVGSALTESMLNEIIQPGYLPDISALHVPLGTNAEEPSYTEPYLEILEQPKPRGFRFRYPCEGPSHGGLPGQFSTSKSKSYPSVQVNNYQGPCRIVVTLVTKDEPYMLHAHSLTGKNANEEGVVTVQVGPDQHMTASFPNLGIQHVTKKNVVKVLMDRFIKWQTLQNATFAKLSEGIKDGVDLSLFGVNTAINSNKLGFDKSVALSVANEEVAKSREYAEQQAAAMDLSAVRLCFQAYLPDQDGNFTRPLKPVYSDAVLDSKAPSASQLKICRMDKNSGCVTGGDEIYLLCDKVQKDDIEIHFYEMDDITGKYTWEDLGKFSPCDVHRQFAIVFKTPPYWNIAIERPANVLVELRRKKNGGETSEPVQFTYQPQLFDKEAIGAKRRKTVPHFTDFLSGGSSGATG

The target of a further assay is T3, GST-Co-NF-kB (Capsaspora owczarzaki, UniProt F1ARL5 200-546).
T3 sequence: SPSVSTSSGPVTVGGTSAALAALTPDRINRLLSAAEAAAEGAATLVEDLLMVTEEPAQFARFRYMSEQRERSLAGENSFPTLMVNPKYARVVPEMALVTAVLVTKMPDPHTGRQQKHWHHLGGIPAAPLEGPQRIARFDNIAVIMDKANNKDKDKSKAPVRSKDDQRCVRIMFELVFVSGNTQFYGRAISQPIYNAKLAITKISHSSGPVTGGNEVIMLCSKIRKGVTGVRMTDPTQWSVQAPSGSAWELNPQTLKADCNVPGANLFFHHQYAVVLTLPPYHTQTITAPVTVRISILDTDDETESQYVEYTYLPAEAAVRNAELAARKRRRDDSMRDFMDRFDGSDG

In another assay the target is T4, GST-Dm-Relish (Drosophila melanogaster, UniProt Q94527 99-473).
T4 sequence: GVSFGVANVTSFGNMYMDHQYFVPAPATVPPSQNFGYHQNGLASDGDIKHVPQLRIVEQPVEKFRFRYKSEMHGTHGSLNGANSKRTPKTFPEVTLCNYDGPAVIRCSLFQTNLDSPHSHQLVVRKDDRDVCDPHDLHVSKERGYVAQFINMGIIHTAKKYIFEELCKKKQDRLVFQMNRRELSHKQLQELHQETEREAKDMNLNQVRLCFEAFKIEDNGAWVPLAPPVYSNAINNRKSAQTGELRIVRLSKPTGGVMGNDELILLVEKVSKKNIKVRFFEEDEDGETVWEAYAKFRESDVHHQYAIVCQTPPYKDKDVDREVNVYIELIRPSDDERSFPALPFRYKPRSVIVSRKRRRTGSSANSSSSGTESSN

For the next assay, the target named is T5, GST-Aq-NF-kB (Amphimedon queenslandica, UniProt A9Y5G7 2-389).
T5 sequence: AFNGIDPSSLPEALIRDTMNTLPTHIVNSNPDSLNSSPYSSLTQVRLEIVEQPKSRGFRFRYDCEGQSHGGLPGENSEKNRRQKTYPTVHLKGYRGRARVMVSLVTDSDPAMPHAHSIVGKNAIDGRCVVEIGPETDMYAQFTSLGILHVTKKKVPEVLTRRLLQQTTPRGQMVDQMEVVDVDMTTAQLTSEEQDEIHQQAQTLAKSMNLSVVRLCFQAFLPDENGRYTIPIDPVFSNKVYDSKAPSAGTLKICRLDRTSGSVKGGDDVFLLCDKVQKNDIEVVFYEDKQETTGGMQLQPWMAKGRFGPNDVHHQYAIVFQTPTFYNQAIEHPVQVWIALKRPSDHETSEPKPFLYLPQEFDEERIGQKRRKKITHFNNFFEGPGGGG

Consider “CCGATTAACATCAAAAAATGCCCTGATGTTAATCGGGTCTTGATTCGCTTGACGCTGCTG”, for which the binding signal came out at 2.08 z-score with GST-Ap-NF-kB RHD; 3.03 z-score in assay [1]; 1 z-score with GST-Co-NF-kB; 3.67 z-score in the assay with GST-Dm-Relish; 4.05 z-score in the assay with GST-Aq-NF-kB.
On to “CCGATTAACATCAGGGGATGACCTGATGTTAATCGGGTCTTGATTCGCTTGACGCTGCTG”, for which the binding signal was found to be 3.72 z-score with GST-Ap-NF-kB RHD; 4.14 z-score in assay [1]; 1.93 z-score in the assay with GST-Co-NF-kB; 6.67 z-score in the assay with GST-Dm-Relish; 6.55 z-score in the assay with GST-Aq-NF-kB.
The matching figures for “CCGATTAACATCAGGGATACCCCTGATGTTAATCGGGTCTTGATTCGCTTGACGCTGCTG”: 6.66 z-score, 5.69 z-score, 4 z-score, 7.22 z-score and 6.98 z-score.
Regarding “CCGATTAACATCAGGATATTCCCTGATGTTAATCGGGTCTTGATTCGCTTGACGCTGCTG”, the binding signal turned out to be 4.67 z-score with GST-Ap-NF-kB RHD; 5.16 z-score in assay [1]; 3.51 z-score with GST-Co-NF-kB; 3.37 z-score in the assay with GST-Dm-Relish; 6.63 z-score with GST-Aq-NF-kB.
Consider “CCGATTAACATCAAAGAAGCCCCTGATGTTAATCGGGTCTTGATTCGCTTGACGCTGCTG”, for which the binding signal is 4.38 z-score in the assay with GST-Ap-NF-kB RHD; 5.52 z-score in assay [1]; 1.52 z-score with GST-Co-NF-kB; 4.39 z-score with GST-Dm-Relish; 5.13 z-score with GST-Aq-NF-kB.
As to “CCGATTAACATCAGAATATTCCCTGATGTTAATCGGGTCTTGATTCGCTTGACGCTGCTG”, the binding signal turned out to be 5.6 z-score with GST-Ap-NF-kB RHD; 6.1 z-score in assay [1]; 3.41 z-score in the assay with GST-Co-NF-kB; 3.01 z-score with GST-Dm-Relish; 5.6 z-score with GST-Aq-NF-kB.
Turning to “CCGATTAACATCACTAATTTCCCTGATGTTAATCGGGTCTTGATTCGCTTGACGCTGCTG”, the binding signal with GST-Ap-NF-kB RHD was 3.79 z-score; in assay [1], 4.55 z-score; with GST-Co-NF-kB, 4.57 z-score; with GST-Dm-Relish, 2.5 z-score; in the assay with GST-Aq-NF-kB, 4.09 z-score.
As to “CCGATTAACATCACGGGATTTCCTGATGTTAATCGGGTCTTGATTCGCTTGACGCTGCTG”, the binding signal with GST-Ap-NF-kB RHD came out at 4.81 z-score; in assay [1], 4.51 z-score; in the assay with GST-Co-NF-kB it was 1.37 z-score; in the assay with GST-Dm-Relish, 7.57 z-score; with GST-Aq-NF-kB, 6.62 z-score.
The matching figures for “CCGATTAACATCAAATATACCCATGATGTTAATCGGGTCTTGATTCGCTTGACGCTGCTG”: 2.13 z-score, 2.41 z-score, 1.8 z-score, 2.31 z-score and 2.52 z-score.
Take “CCGATTAACATCAGGGTATTTACTGATGTTAATCGGGTCTTGATTCGCTTGACGCTGCTG”: the binding signal was found to be 3.45 z-score in the assay with GST-Ap-NF-kB RHD; 5.05 z-score in assay [1]; 1.4 z-score with GST-Co-NF-kB; 7.1 z-score with GST-Dm-Relish; 6.01 z-score with GST-Aq-NF-kB.
The corresponding values for “CCGATTAACATCATTCGGGAAAATGATGTTAATCGGGTCTTGATTCGCTTGACGCTGCTG” are 1.48 z-score, 3.97 z-score, 3.01 z-score, 1.3 z-score and 2.01 z-score.
The corresponding values for “CCGATTAACATCAGGGAACTCCATGATGTTAATCGGGTCTTGATTCGCTTGACGCTGCTG” are 2.66 z-score, 2.2 z-score, 1.5 z-score, 6.21 z-score and 3.71 z-score.
For the sequence “CCGATTAACATCACGGGGTTCCCTGATGTTAATCGGGTCTTGATTCGCTTGACGCTGCTG”, the binding signal with GST-Ap-NF-kB RHD was found to be 4.82 z-score; in assay [1] it was 2.58 z-score; in the assay with GST-Co-NF-kB it was 2.51 z-score; in the assay with GST-Dm-Relish it was 9.28 z-score; with GST-Aq-NF-kB, 6.02 z-score.
The matching figures for “CCGATTAACATCAGGGAAATTCATGATGTTAATCGGGTCTTGATTCGCTTGACGCTGCTG”: 4.54 z-score, 6.28 z-score, 4.15 z-score, 2.26 z-score and 5.94 z-score.
As to “CCGATTAACATCATGCGGGAAAATGATGTTAATCGGGTCTTGATTCGCTTGACGCTGCTG”, the binding signal was found to be 2.22 z-score in the assay with GST-Ap-NF-kB RHD; 3.71 z-score in assay [1]; 4.47 z-score in the assay with GST-Co-NF-kB; 1.22 z-score with GST-Dm-Relish; 2.76 z-score with GST-Aq-NF-kB.
For the sequence “CCGATTAACATCAGGGAACCCCATGATGTTAATCGGGTCTTGATTCGCTTGACGCTGCTG”, the binding signal was 3.95 z-score in the assay with GST-Ap-NF-kB RHD; 2.07 z-score in assay [1]; 1.54 z-score with GST-Co-NF-kB; 10.5 z-score in the assay with GST-Dm-Relish; 4.59 z-score with GST-Aq-NF-kB.
As for “CCGATTAACATCAGGGGGTAACCTGATGTTAATCGGGTCTTGATTCGCTTGACGCTGCTG”, the binding signal with GST-Ap-NF-kB RHD was found to be 6.07 z-score; in assay [1] it was 3.41 z-score; with GST-Co-NF-kB it was 5.91 z-score; with GST-Dm-Relish it was 3.94 z-score; in the assay with GST-Aq-NF-kB, 5.48 z-score.
As to “CCGATTAACATCAAAAACTCCCATGATGTTAATCGGGTCTTGATTCGCTTGACGCTGCTG”, the binding signal with GST-Ap-NF-kB RHD worked out at 4.22 z-score; in assay [1] it was 5.15 z-score; in the assay with GST-Co-NF-kB, 2.58 z-score; with GST-Dm-Relish it was 5.66 z-score; with GST-Aq-NF-kB, 5.3 z-score.
The matching figures for “CCGATTAACATCAGGATCTTCCCTGATGTTAATCGGGTCTTGATTCGCTTGACGCTGCTG”: 3.64 z-score, 3.68 z-score, 1.18 z-score, 1.53 z-score and 5.89 z-score.
The matching figures for “CCGATTAACATCACGGACTCCCCTGATGTTAATCGGGTCTTGATTCGCTTGACGCTGCTG”: 5.18 z-score, 3.32 z-score, 3.37 z-score, 6.19 z-score and 4.33 z-score.
The matching figures for “CCGATTAACATCAGATACCCCCCTGATGTTAATCGGGTCTTGATTCGCTTGACGCTGCTG”: 6.55 z-score, 4.3 z-score, 4.8 z-score, 3.94 z-score and 4.46 z-score.
As to “CCGATTAACATCAAGGGGGTGACTGATGTTAATCGGGTCTTGATTCGCTTGACGCTGCTG”, the binding signal worked out at 4.68 z-score with GST-Ap-NF-kB RHD; 3.59 z-score in assay [1]; 3.04 z-score with GST-Co-NF-kB; 2.43 z-score in the assay with GST-Dm-Relish; 4.26 z-score with GST-Aq-NF-kB.
Turning to “CCGATTAACATCAGGGGGTAGAATGATGTTAATCGGGTCTTGATTCGCTTGACGCTGCTG”, the binding signal with GST-Ap-NF-kB RHD was determined as 4.45 z-score; in assay [1], 2.63 z-score; with GST-Co-NF-kB, 7.1 z-score; in the assay with GST-Dm-Relish, 2.13 z-score; with GST-Aq-NF-kB it was 3.38 z-score.
The corresponding values for “CCGATTAACATCAGGGGTAAAACTGATGTTAATCGGGTCTTGATTCGCTTGACGCTGCTG” are 2.3 z-score, 1.97 z-score, 6.26 z-score, 1.85 z-score and 2.73 z-score.
The corresponding values for “CCGATTAACATCAAAACAGCCCCTGATGTTAATCGGGTCTTGATTCGCTTGACGCTGCTG” are 3.58 z-score, 4.9 z-score, 1.71 z-score, 3.31 z-score and 5.54 z-score.
The corresponding values for “CCGATTAACATCACGGGAGTTCCTGATGTTAATCGGGTCTTGATTCGCTTGACGCTGCTG” are 3.99 z-score, 3.71 z-score, 1.77 z-score, 4.98 z-score and 5.04 z-score.
“CCGATTAACATCAGGCATTTCCCTGATGTTAATCGGGTCTTGATTCGCTTGACGCTGCTG”: the binding signal was 3 z-score with GST-Ap-NF-kB RHD; 5.12 z-score in assay [1]; 1.77 z-score in the assay with GST-Co-NF-kB; 1.97 z-score with GST-Dm-Relish; 6.69 z-score in the assay with GST-Aq-NF-kB.
The matching figures for “CCGATTAACATCAGGGGAGCCCCTGATGTTAATCGGGTCTTGATTCGCTTGACGCTGCTG”: 8.45 z-score, 6.25 z-score, 3.64 z-score, 8.74 z-score and 8.27 z-score.
